Rows were chosen to be rich in hits. Some 6.1% of all compounds tested hit in one or more screens of this group.
D3 antag: qHTS of D3 Dopamine Receptor Antagonist: qHTS; D(3) dopamine receptor (Homo sapiens), P35462; D3R cells, DiscoveRx beta-arrestin luminescence, antagonist mode; hits give low values; max response, negative = inhibition, %; actives 2.5% (n = 360,000); AID 652054, 2013; in the data active = max response below about -50%; inconclusive = no clear call, values can overlap the other calls; note: % is set by controls: 0 for no effect and ±100 for the full control effect
Target sequence (P35462 whole entry, looked up): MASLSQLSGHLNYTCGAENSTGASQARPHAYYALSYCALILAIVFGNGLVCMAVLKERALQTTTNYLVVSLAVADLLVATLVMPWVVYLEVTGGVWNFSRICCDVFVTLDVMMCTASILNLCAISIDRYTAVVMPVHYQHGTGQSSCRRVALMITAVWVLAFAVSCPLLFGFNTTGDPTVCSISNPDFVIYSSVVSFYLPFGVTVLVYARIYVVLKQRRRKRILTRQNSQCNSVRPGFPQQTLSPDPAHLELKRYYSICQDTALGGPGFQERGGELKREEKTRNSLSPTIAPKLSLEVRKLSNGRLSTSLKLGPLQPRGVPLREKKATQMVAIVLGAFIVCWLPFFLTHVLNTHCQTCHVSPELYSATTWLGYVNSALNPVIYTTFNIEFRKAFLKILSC
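Cells expressing the human receptor were seeded at 1500 cells/well, incubated overnight at 37 degrees C in 5% CO2, then exposed to library compounds with dopamine controls for 90 minutes at 37 degrees C before luminescent detection.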
D1 antagonist: Antagonist of Human D 1 Dopamine Receptor: qHTS; D(1A) dopamine receptor (Homo sapiens), P21728; HEK293 TREx D1 cells, calcium flux, dopamine EC80; hits give low values; activity change, negative = inhibition, % at 10 µM; actives 3.2% (n = 360,000); AID 504652, 2011; in the data active = activity change below about -30%; note: % is set by controls: 0 for no effect and ±100 for the full control effect
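Allosteric or orthosteric antagonism assessed as attenuation of the calcium response to EC80 dopamine, added 180 s after compound, in induced HEK293 Trex D1 cells loaded with no-wash calcium dye.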
D1 PAM: Potentiators of Human D1 Dopamine Receptor: qHTS; D(1A) dopamine receptor (Homo sapiens), P21728; HEK293 TREx D1 cells, calcium flux, dopamine EC20 potentiation; potentiation, % at 10 µM; actives 0.036% (n = 360,000); AID 504651, 2011; in the data active = potentiation above about 30%; note: 0% is about no effect
D3 ag: qHTS of D3 Dopamine Receptor Agonist: qHTS; D(3) dopamine receptor (Homo sapiens), P35462; AID 652048, 2013; D3R DiscoveRx beta-arrestin cells, luminescence, 90 min; max activation, %; actives 0.58% (n = 410,000); in the data active = max activation above about 30%; note: 0% is about no effect
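Cells at 1500/well, incubated overnight, then treated with pinned compounds (dopamine as control) for 90 min at 37 degrees C. DiscoveRx reagent added for 30 - 60 minutes at room temperature; luminescence read.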
D1 ag: Allosteric Agonists of the Human D1 Dopamine Receptor: qHTS | D(1A) dopamine receptor (Homo sapiens), P21728 | HEK293 T-REx D1 cells, calcium flux, agonist mode | activation, % at 2 µM | actives 1% (n = 360,000) | AID 504660, 2011; in the data active = activation above about 30%; note: 0% is about no effect
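Tetracycline-induced HEK293 TREx D1 cells, force-coupled to calcium signalling, were dye-loaded with a no-wash calcium kit. Compound was pin-added after a 10 s baseline. Fluorescence was read kinetically at 1 cycle/s for 180 s, with calcium rises flagged as agonism.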
Active calls of the source: *; ? = inconclusive; nt = no result shown; ! = not confirmed by another sample.

SMILES	D3 antag	D1 antagonist	D1 PAM	D3 ag	D1 ag
O=C1c2ccccc2S(=O)(=O)N1CC1CC(c2ccc(Cl)cc2)=NO1 (centres undefined)	4	-34*	-3	-2	7
CCCCCCCCC#Cc1nc(C)ccc1OC	15	nt	nt	65*	nt
CCCn1ccc2c(OCC(=O)Nc3ccccc3C(=O)OCC)cccc2c1=O	nt	nt	3	10	4
Nc1nc(SCc2ccccc2)c2ncn(C3CCCO3)c2n1 (centres undefined)	2	nt	nt	5	nt
O=C(CCC(=O)Nc1cccc(Cl)c1)N/N=C/c1cc([N+](=O)[O-])ccc1O	-62*	15	0	-16	1
O=C(OCc1cnc(Cl)s1)c1ccccc1Cl	-1	-12	3	2	1
O=C(/C=C/c1ccccc1)NC(NC(=S)Nc1cccc(O)c1)C(Cl)(Cl)Cl (centres undefined)	-62*	-2	-7	-12	3
O=C(Cn1cncn1)N/N=C/c1cc([N+](=O)[O-])ccc1O	?	-1	-3	-12	5
O=S(=O)(c1ccccc1)N1CCSC1c1ccco1 (centres undefined)	3	-44*	-5	3	2
Cc1ccc2sc(N(CCCN(C)C)C(=O)c3ccc(S(=O)(=O)N4CCCCCC4)cc3)nc2c1C	?	16	3	-14	3
COc1ccc(S(=O)(=O)N2CCCC(c3cc(C(=O)NCc4cccnc4)no3)C2)cc1 (centres undefined)	0	nt	nt	-8	nt
CCN(CC)c1ccc(-n2cc3c(=O)n(C)c(=O)n(C)c3c2)cc1	-55*	35	7	-4	2
Cc1cc([N+](=O)[O-])nn1CC(=O)NNC(=S)Nc1ccc(F)cc1	-25	nt	nt	-2	nt
CC(=O)CSc1nc(N(C)C)nc(N(C)C)n1	-24	nt	-4	-17	-2
Cc1cccc(NC(=S)NC2CCCC2)c1C	7	-5	-2	3	4
O=C(Cn1c(=O)nc(-c2ccccc2)c2ccccc21)NCc1ccc(Cl)cc1	nt	2	3	10	2
O=C(OC1CCOC1=O)c1cccc(S(=O)(=O)Nc2cccc(Cl)c2)c1 (centres undefined)	6	-32*	-4	0	11
CN(C(=O)Cc1noc2ccccc12)c1ccccc1	5	9	3	10	2
COC(=O)C(NS(=O)(=O)c1ccc(NC(C)=O)cc1)C(C)C (centres undefined)	-74*	nt	nt	-34	nt
O=C(Nc1cccc(-c2ccc(N3CCCCC3)nn2)c1)C(F)(F)F	-20	-33*	-11	-1	12
Cc1cccc(C(=O)Nc2cccc(OCc3cc(=O)n4cccc(C)c4n3)c2)c1	nt	-3	-1	-11	-1
Cc1cc(C)cc(C(=O)OCC(=O)Nc2cccc(S(=O)(=O)NC3=NCCCCC3)c2)c1	-3	-45*	-5	-4	3
OC(CN1CCCCC1)Cn1c2ccc(Cl)cc2c2cc(Cl)ccc21 (centres undefined)	?	13	-4	-35	35*
CCc1ccccc1Nc1ncnc2c1cnn2-c1ccc(Cl)cc1	nt	6	2	0	3
Cc1ccc(SC[C@H](C)CN2CC[C@H](C)CCC2=O)cc1	9	-12	3	7	8
COc1cc(/C=C/C(=O)OCC(=O)NC(=O)NC(C)C)ccc1OCC#N	2	11	-4	19	0
COc1cccc(N/C(=N/C(=S)Nc2ccc(C)cc2C)Nc2nc(C)cc(C)n2)c1	1	-61*	-4	-2	9
Nc1nc(N2CCN(C(=O)c3ccco3)CC2)nc2ccccc12	11	-14	-1	-6	-1
COc1ccc(NC(=O)C2CCN(Cc3cnn(-c4ccccc4)c3-n3cccc3)CC2)cc1OC	-73*	-34*	-6	-16	35*
CCC1Nc2ncnc(N3CCCCC3)c2N(Cc2ccc(Br)cc2)C1=O (centres undefined)	-53*	-22	-1	-21	0
